Only some compounds are listed: those with a hit (about 2.7% of all), similar ones and a draw of the others.
CFTR F508del cor: CFTR F508del correction in bronchial cells | CFBE cells, YFP halide quenching; stimulated with forskolin plus potentiator P3; % fluorescence drop versus neutral controls | activity (quench increase), % at 7.58 µM | AID 720511 | 0.36% of 350,000 active;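 active = mean added fluorescence quench of at least 8% versus neutral control, with both replicates also reaching 8%; inconclusive = only one of the mean or replicate conditions met; inactive = mean below 8% and not both replicates reaching 8%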;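 note: cells transiently co-express mutant CFTR-F508del with the halide-sensitive YFP; corrector assay measuring rescue of mutant channel to the surface after 24 h compound exposure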
INS-1E GSIS act: primary screen for activators of insulin secretion dependent on glucose, INS-1E cells, GLuc reporter luminescence | 0.61% of 370,000 active | activation, % at 16.6 µM | INS-1E GLuc reporter insulin secretion, 2-3 h;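 active = lowest replicate activation of at least 40%, so every replicate reaches that level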;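 note: 0% = median of neutral control wells and 100% = median of IBMX positive control wells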
EWS-Fli inh: inhibitors of EWS/Fli oncoprotein transcriptional activity. A673 NR0B1-luciferase reporter, viability-normalised. inhibition, % at 12.6 µM. 0.67% of 350,000 active;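 active = mean inhibition of at least 50% after viability correction, with every replicate also passing that limit; inconclusive = mean reaches 50% but only one of two replicates passes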;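 note: firefly luciferase signal divided by Alamar Blue viability fluorescence both relative to DMSO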
PGC1a acetyl inh: modulators of PGC1a acetylation; U2OS PGC1a acetylation, AlphaScreen anti-acetyl-lysine; with virally co-expressed GCN5 acetyltransferase; inhibition, % at 15.6 µM; 0.17% of 350,000 active;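 active = every replicate shows inhibition of at least 40%; inconclusive = mean inhibition at least 40% but some replicate below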;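 note: 0% = neutral control wells and 100% = positive control wells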
PAX8 reporter: inhibitors of PAX8 transcriptional activity in RMG-I cells; RMG-I TPO-luciferase reporter, SteadyGlo, 24 h; 1.2% of 360,000 active; inhibition, % at 12.6 µM;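 active = mean replicate inhibition at least 60% with every replicate also reaching 60%; inconclusive = only one of the two criteria is met; inactive = mean below 60% and not all replicates reaching 60%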;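 note: luciferase light reporting Pax8 driven TPO promoter activity; plate controls were median of neutral control wells for no effect and mitoxantrone controls for full effect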
Env fusion inh: HIV envelope-mediated fusion inhibition; HeLa-JRFL Env/CEM21 cell fusion, luciferase; inhibition, % at 12.3 µM; 1.1% of 360,000 active;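 active = mean replicate inhibition score of at least 50 and every replicate individually at or above 50; inconclusive = only one of the two criteria met; inactive = mean below 50 and not all replicates reaching 50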;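 note: 0% = plate neutral controls and 100% = maraviroc near 300 nM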
Active calls of the source: *; i = inactive; u = inconclusive; x = not tested or not shown; [ ] = remark or other dose.

SMILES	CFTR F508del cor	INS-1E GSIS act	EWS-Fli inh	PGC1a acetyl inh	PAX8 reporter	Env fusion inh
CCN1C(=O)C(=O)c2cc(C)ccc21	3	7	13	17	-16	-17
C[C@@H]1CN([C@H](C)CO)C(=O)c2cc(NC(=O)Nc3ccc(C(F)(F)F)cc3)ccc2O[C@@H](C)CCCCO[C@@H]1CN(C)CC1CCCCC1	-1	16	78*	-10	-10	9[16.7 µM]
O=C(c1cccc(F)c1)N1CCCc2ccccc21	-1	84*	12	0	2	0
O=C(Nc1ccc(Cl)c(C(F)(F)F)c1)c1ccncc1	0	-4	15	6	12	-1
Clc1ccc2nc(C3CCCCC3)c(CC3CCCCC3)n2c1	1	x	-1	-7	2	-63
C[C@@H]1CCCCO[C@H](CN(C)CC2CC2)[C@H](C)CN([C@H](C)CO)C(=O)c2cc(NC(=O)Nc3ccc(C(F)(F)F)cc3)ccc2O1	2	-24	27	11	-8	16[16.7 µM]
O=C(COC(=O)CCC1CCCC1)Nc1ccccc1Br	-5	-2	-3	x	-11	x
Oc1c(C(c2ccccn2)N2CCC(Cc3ccccc3)CC2)cc(Cl)c2cccnc12 (stereo not given)	1	1	34	x	83*	-66
COc1ccc([Si](C)(C)[C@H]2[C@H](CCn3cc(CCO)nn3)O[C@@]3(C(=O)N(Cc4cccc(N5CCOC5=O)c4)c4ccccc43)[C@@H]2C)cc1	3	x	-1	20	83*	16[16.7 µM]
Cn1c(=O)[nH]c(=O)c2c1nc(N1CCNCC1)n2Cc1ccccc1	-2	17	18	-5	-20	4
CN1CCN(c2ccccc2NC(=O)C(Cc2ccccc2)n2cccc2)CC1 (stereo not given)	-3	-37	2	x	-3	77*
C[C@H](CO)N1C[C@H](C)[C@H](CN(C)C(=O)Cc2ccccc2)OCCCC[C@H](C)Oc2ccc(NS(=O)(=O)c3ccc(Cl)cc3)cc2C1=O	1	1	-9	-11	67*	23[16.7 µM]
CCC(=O)N[C@@H]1CC[C@@H](CC(=O)NCC2CCCCC2)O[C@@H]1CO	-2	18	4	4	-2	1[16.7 µM]
CCCc1cn(CC[C@H]2CC[C@H](NC(=O)C3CCC3)[C@@H](CO)O2)nn1	-1	5	-8	4	10	18[16.7 µM]
CC(=O)c1cc2c(cc1C)CCCC2(C)C	0	43*	-3	10	10	16
CCOc1ccc(/C=C/C2=NNC(=O)CC2)cc1	2	20	-20	-12	-111	28
O=C(O)CC1S/C(=N/N=C/c2ccc(Br)cc2)N(c2ccccc2)C1=O (stereo not given)	-1	6	3	75*	8	12
C[C@@H]1CN([C@@H](C)CO)C(=O)c2c(c3ccccc3n2C)-c2ccccc2CO[C@H]1CN(C)S(=O)(=O)c1ccc(C#N)cc1	-5	-2	7	-22	23	69*
O=C(OC1CCOC1=O)c1cc(-c2ccc(Cl)cc2)nc2ccccc12 (stereo not given)	x	56*	x	4	x	17
CS(=O)(=O)c1ccc(Cl)c(NC(=O)CN2CCCC2c2ccc3c(c2)OCCCO3)c1 (stereo not given)	-1	x	6	2	2	61*
COc1ccc(S(=O)(=O)N(C)C[C@H]2OCCCC[C@H](C)Oc3ccc(NC(=O)c4ccccc4)cc3C(=O)N([C@H](C)CO)C[C@H]2C)cc1	-4	12	5	-8	-14	-10[16.7 µM]
C[C@@H]1CN([C@H](C)CO)C(=O)c2cc(C#CC3CC3)cnc2O[C@@H]1CN(C)C(=O)C1CCCCC1	-1	-3	-5	-2	x	5[16.7 µM]
COc1ccccc1C#Cc1ccc([C@@H]2[C@H](C#N)N(C(=O)C3CCCCC3)[C@H]2CO)cc1	-1	6	x	-15	26	x
COc1ccc(/C=N/NC(=O)c2ccccc2Cl)cc1CSc1nc2ccccc2s1	x	x	x	-5	23	-34
O=C(C[C@H]1C[C@H]2c3cc(NC(=O)Nc4ccccc4)ccc3O[C@H]2[C@@H](CO)O1)NCc1ccccn1	1	-5	-2	16	0	10[16.7 µM]
SMILES	CFTR F508del cor	INS-1E GSIS act	EWS-Fli inh	PGC1a acetyl inh	PAX8 reporter	Env fusion inh
COc1cc(NC(=O)Cn2ncc(Cl)c(Cl)c2=O)c(C)cc1[N+](=O)[O-]	-4	-10	76*	x	91*	-38
Cc1ccc(S(=O)(=O)N2CCCCC2)cc1C(=O)N1CCCC1	-1	23	-4	x	7	u
CS(=O)(=O)c1ccc(C(=O)OCC(=O)N2CCN(CCC3CCCCC3)CC2)cc1[N+](=O)[O-]	2	1	54*	x	105*	29
CCCC#Cc1ccc([C@@H]2[C@@H](C#N)N(C(=O)C3CCCCC3)[C@H]2CO)cc1	-3	-15	14	4	83*	5[16.7 µM]
COc1ccc(Nc2nc(OC)nc(N3CCOCC3)n2)cc1	2	11	-9	0	-2	-11
C[C@@H]1CCCCO[C@H](CN(C)S(=O)(=O)c2ccc(Cl)cc2)[C@H](C)CN([C@H](C)CO)C(=O)c2cc(NS(=O)(=O)c3ccc(Cl)cc3)ccc2O1	-2	-16	7	-12	51	-2[16.7 µM]
COc1cccc(N2CCN(c3ncnc4c3cnn4-c3ccc(C)cc3C)CC2)c1	5	x	48	40	102*	u
CCc1cnc(N2[C@H](CO)[C@@H](c3ccc(C#Cc4ccccc4F)cc3)[C@@H]2C#N)s1	6	8	12	-25	49	44[16.7 µM]
O=C(N(c1ccccn1)c1ccccn1)C12CC3CC(CC(Cl)(C3)C1)C2	-1	13	4	0	18	73*
COc1ccc(CC(=O)Nc2nc3ccccc3[nH]2)cc1	3	1	-13	-5	-44	-19
COc1ccc([C@@H]2[C@@H]3C(=O)N(C(C)(C)C)C(=O)[C@@H]3[C@]3(CC(C)C)C(=O)N(c4ccccc4)C(=O)N23)cc1	0	-15	-2	-3	-3	81*
CC(C)NC(=O)Nc1cccc2c1O[C@H](CN(C)C(=O)Nc1cccc3ccccc13)[C@@H](C)CN([C@@H](C)CO)C2=O	-1	-7	6	1	-6	13[16.7 µM]
COc1ccc(CN(C)C[C@H]2Oc3ccc(NC(=O)CCC(F)(F)F)cc3CC(=O)N([C@H](C)CO)C[C@@H]2C)cc1	3	-15	-1	-4	9	3[16.7 µM]
Cc1cccc(C)c1NC(=O)C(c1ccc(C#N)cc1)n1c(=O)c(-c2cc3ccccc3[nH]2)nc2ccccc21 (stereo not given)	3	15	3	x	13	75*
COc1cc(CO)cc(Br)c1OCC(=O)Nc1cccc2ccccc12	-3	48*	12	2	2	13
O=C(Nc1ccc(-c2ccccc2)cc1)[C@@H]1[C@@H](CO)[C@@H]2Cn3c(cccc3=O)[C@H]1N2Cc1ccccc1	0	-14	6	x	x	x
N#CC(=C1C=C(Br)C(=NO)C=C1Cl)c1ccc(Cl)cc1	1	-18	14	x	13	-5
O=C(CCl)Nc1ccc(S(=O)(=O)NC2=NCCCCC2)cc1	3	x	11	3	17	31
